{"source": "PubChem BioAssay", "note": "Values without a mark were called inactive. Calls of active or inactive are those of the source. Rule as the data show it: active = inhibition above about 28%; inactive = the rest."}
{"test": "StAR promoter reporter inhibitors, counter-screen for LRH-1 inverse agonist project, cell-based, luminescence, high throughput (AID 651611)", "conditions": "StAR promoter luciferase reporter counterscreen, at 3.6 µM, active compounds read high"}
{"smiles": "c1ccc(C2=Nn3c(nnc3-c3n[nH]c4c3CCC4)SC2)cc1", "inhibition": "47.6% (active)"}
{"smiles": "Cc1cccc(NC(=O)COC(=O)c2cccs2)c1C", "inhibition": "0.76%"}
{"smiles": "CC(=O)N1CCN(c2ccc(NCc3ccc(C)cc3)cc2)CC1", "inhibition": "1.04%"}
{"smiles": "Cn1c(=O)n(C)c2cc(NC(=O)CCl)ccc21", "inhibition": "60.5% (active)"}
{"smiles": "COc1cccc(C(C)(O)c2nc(-c3cccc(C#N)c3)cs2)c1", "note": "(stereo unspecified)", "inhibition": "19.6%"}
{"smiles": "O=[N+]([O-])c1cccc(-c2ccc3nnc(SCc4cccnc4)n3n2)c1", "inhibition": "3.6%"}
{"smiles": "c1csc(CCNc2ncnc3sc4c(c23)CCC4)c1", "inhibition": "10.5%"}
{"smiles": "Cc1ccccc1OCC(=O)N/N=C/c1ccc([N+](=O)[O-])o1", "inhibition": "18.6%"}
{"smiles": "O=C(Nc1nc2ccc(F)cc2s1)c1ccc([N+](=O)[O-])o1", "inhibition": "-101%"}
{"smiles": "CCC(=O)N1CCN(c2ccc(NC(=O)c3ccc([N+](=O)[O-])o3)cc2Cl)CC1", "inhibition": "13%"}
{"smiles": "Cc1sc(NC(=S)NC(=O)CCc2ccccc2)c(C(N)=O)c1C", "inhibition": "54% (active)"}
{"smiles": "Cc1cc(C)n(-c2nc(Nc3ccccc3C(F)(F)F)nc(-n3nc(C)cc3C)n2)n1", "inhibition": "20.8%"}
{"smiles": "O=C(Nc1ccc(N2CCN(C(=O)c3ccccc3)CC2)cc1)c1ccc([N+](=O)[O-])o1", "inhibition": "22.4%"}
{"smiles": "O=[N+]([O-])c1ccc(/C=N/n2c(CO)nc3ccccc32)s1", "inhibition": "16.3%"}
{"smiles": "CC(C)c1cc(NC(=O)CCl)on1", "inhibition": "35.2% (active)"}
{"smiles": "COc1ccc(N2CC(C(=O)N/N=C/c3ccc(C)cc3)CC2=O)cc1", "note": "(stereo unspecified)", "inhibition": "40.7% (active)"}
